From PubChem BioAssay AID624141 (Broad Institute, 2012) come the findings set out here.

The campaign covered roughly 17,000 compounds. About 260 (1.5%) were called active.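 Rule for the calls: active = spot fluorescence over background with P-value below 7% in all four replicate spots, showing protein binding; inactive = the rest.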 What follows is part of a selection rich in actives, with near analogues and random picks from the rest.

The target of the experiment is Myc proto-oncogene protein (Homo sapiens) (UniProt P01106). The experiment can be described thus: small molecules binding His-tagged c-Myc – biochemical, small molecule microarray, anti-His fluorescence, primary screen (AID 624141).
Chain of Myc proto-oncogene protein (Homo sapiens) (P01106 whole entry, looked up): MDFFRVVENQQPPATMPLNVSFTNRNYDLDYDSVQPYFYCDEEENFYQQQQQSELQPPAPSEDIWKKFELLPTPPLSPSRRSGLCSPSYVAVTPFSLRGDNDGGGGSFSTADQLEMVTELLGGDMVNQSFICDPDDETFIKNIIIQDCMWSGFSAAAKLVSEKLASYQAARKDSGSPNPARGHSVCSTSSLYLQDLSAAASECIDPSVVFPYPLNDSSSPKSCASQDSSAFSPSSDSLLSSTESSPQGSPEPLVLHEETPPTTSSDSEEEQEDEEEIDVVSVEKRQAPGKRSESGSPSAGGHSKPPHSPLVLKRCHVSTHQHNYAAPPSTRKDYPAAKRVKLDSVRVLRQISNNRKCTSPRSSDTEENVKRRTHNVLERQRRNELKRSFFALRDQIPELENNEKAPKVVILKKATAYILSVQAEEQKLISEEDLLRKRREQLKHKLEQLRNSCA
Regarding `CN[C@@H]1C[C@H]2O[C@@](C)([C@@H]1OC)n1c3ccccc3c3c4c(c5c6ccccc6n2c5c31)C(=O)NC4`, the compound was called inactive.
For `c1cncc(CNCCc2c[nH]c3ccccc23)c1`, the compound was classed as active.
In the case of `C[C@H](CO)N1C[C@H](C)[C@H](CN(C)C(=O)Oc2ccc3ccccc3c2)OCc2cnnn2CCCC1=O`, the call was inactive.
On to `c1ccc(CCCCN2CCC(c3ccccc3)CC2)cc1`, for which the result was inactive.
With `COc1ccc2[nH]cc(CCNCc3ccc(Br)cc3)c2c1`, the call was inactive.
